Common to all, as to experiment: NCI-60 one-dose screen, 48 h (100 = growth as untreated, 0 = no growth, -100 = all killed)
The subject of test [1] is SK-MEL-2 melanoma. To be noted: 10 µM unless noted.
In test [2] the test system is EKVX NSCLC. The settings on record: 10 µM unless noted.
Test [3] relates to SN12C renal. To be noted: 10 µM unless noted.
Test [4] deals with UO-31 renal. To be noted: 10 µM unless noted.
The test system of test [5] is TK-10 renal. The settings on record: 10 µM unless noted.
Test [6] has as its system ACHN renal. The settings on record: 10 µM unless noted.
Test [7] relates to CAKI-1 renal. To be noted: 10 µM unless noted.
Test [8] relates to A498 renal. The settings on record: 10 µM unless noted.
For test [9], the system named is CCRF-CEM leukemia. The settings on record: 10 µM unless noted.
For test [10], the system named is MOLT-4 leukemia. To be noted: 10 µM unless noted.
The subject of test [11] is SR leukemia. The settings on record: 10 µM unless noted.
Test [12] relates to RPMI-8226 leukemia. The settings on record: 10 µM unless noted.
The test system of test [13] is OVCAR-8 ovarian. The settings on record: 10 µM unless noted.
In test [14] the test system is OVCAR-5 ovarian. The settings on record: 10 µM unless noted.
The subject of test [15] is OVCAR-4 ovarian. To be noted: 10 µM.
Test [16] concerns SK-OV-3 ovarian. The settings on record: 10 µM unless noted.
Test [17] concerns OVCAR-3 ovarian. The settings on record: 10 µM unless noted.
Test [18] deals with NCI/ADR-RES ovarian. The settings on record: 10 µM unless noted.
Test [19] relates to IGROV1 ovarian. To be noted: 10 µM unless noted.
The subject of test [20] is HS 578T breast. To be noted: 10 µM unless noted.

Each structure is given as a SMILES string. The panel holds about 83,000 compounds, 20% with a hit somewhere; the sample as a whole holds those more often.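 Assay: single dose, 48 h. Readout: percent growth (0 = no net growth; negative = cell death). Active: <10.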 Unmarked numbers belong to inactive results. Activity calls are given as the source filed them.

As to `CCCCCCCCCCCCCC[n+]1cccc(C(N)=O)c1`, the growth was -12.1% (active) in test [1]; -16.2% (active) in test [2]; 1.56% (active) in [3]; 62% in test [4]; 24% in test [5]; 35.4% in test [6]. Besides, the growth is 15.5% in test [7]; 61.1% in test [8]; -18.8% (active) in [9]; -31% (active) in test [10]; -25.9% (active) in [11]; -51.2% (active) in test [12]. Moreover, the growth was 18% in test [13]; 44.2% in test [14]; 14.5% in test [15]; 23.3% in test [16]; -32.4% (active) in test [17]; 105% in test [18].
With `C[n+]1c(-c2ccccc2)c2cc(N)ccc2c2ccccc21`, the growth in test [1] was 19.6%; in test [2], 26.6%; in test [3] it was 4.79% (active); in [4] it was 89.9%; in test [5], 90.4%; in test [6], 95.7%. Moreover, the growth in [7] is 110%; in [8], 126%; in test [9], 50.9%; in test [10], 33.5%; in [11], 21.9%; in [12], 17.7%. Moreover, the growth in test [13] is 34%; in [14] it was 107%; in [15], 29.8%; in test [19], 23.6%; in test [17], 69.7%.
Regarding `CCN(CC)CCSC(=O)C(O)(c1ccccc1)C1CCCC1` (configuration not stated), the growth in test [1] is 106%; in [2], 120%; in [3] it was 99.8%; in test [4] it was 78.1%; in test [5] it was 120%; in test [6], 105%. The growth is 92% in test [7]; 95.7% in [8]; 118% in [9]; 91.3% in [10]; 96.7% in [11]; 109% in [12]. Also, the growth in test [13] is 97.8%; in test [14], 94.6%; in test [15] it was 119%; in [16] it was 113%; in [20], 110%; in test [18] it was 84.5%.
For the compound `CNC(=O)c1cc(Oc2cccc3nc(NC(=O)Nc4cc(C(F)(F)F)cc(C(F)(F)F)c4)ccc23)ccn1`, the growth is 51% in [1]; 26.7% in [2]; 12.1% in [3]; 11.7% in test [4]; -25% (active) in [5]; -25.8% (active) in test [6]. Also, the growth in test [7] is 23.6%; in test [8] it was -36% (active); in test [9], 73.3%; in [10] it was 89.5%; in test [11], 47.9%; in [12], 41.1%. The growth in [13] was 37.2%; in test [14] it was 33.3%; in [15] it was -38.2% (active); in test [19], 51.4%; in [17], -15% (active).
Take `CCCCN(CC)CC(CC)Nc1cc(OC)cc2cccnc12` (configuration not stated): the growth was 115% in test [1]; 128% in test [2]; 99.7% in test [3]; 102% in test [4]; 100% in test [5]; 104% in test [6]. The growth was 111% in test [7]; 112% in [8]; 99.6% in test [9]; 111% in test [10]; 113% in test [11]; 105% in test [12]. Also, the growth was 103% in test [13]; 103% in [14]; 115% in test [15]; 127% in test [16]; 107% in test [17]; 101% in test [18].
Regarding `CCN1CCN(CC(=O)Nc2nc3ccc(NCc4ccc(Cl)cc4)cc3s2)CC1`, the growth in test [1] was 86.4%; in [2], 86.3%; in test [3], 68.4%; in test [4] it was 59.6%; in [5], 96.8%; in [6] it was 83.3%. Further, the growth in test [7] was 68.3%; in [8], 58.4%; in test [9], 50%; in test [10], 54.4%; in test [11], 15.8%; in test [12], 39.6%. Moreover, the growth was 78% in [13]; 74.6% in test [14]; 80.4% in test [15]; 70.9% in [19]; 62.1% in test [17]; 70.5% in test [20]. Moreover, in test [18], the growth was 82.6%.
Turning to `Cc1ccccc1-n1nnc(C(=O)Nc2nc3ccc(F)cc3s2)c1C`, the growth in test [1] was 65.3%; in test [2], 64.9%; in test [3], 68.6%; in test [4], 58%; in test [5], 71.4%; in [6], 64.7%. Further, the growth in test [7] was 49.6%; in test [8] it was 31.4%; in [9] it was 66.5%; in test [10], 43.7%; in [11], 55.9%; in test [12], 45%. Besides, the growth in test [13] was 73.2%; in [14] it was 82.2%; in [15], 10.6%; in [19] it was 75.7%; in test [17], 57.9%; in [20], 73.6%. In [18], the growth was 60.7%.
In the case of `CSc1nc2c(c(=O)n1C)C1(C(=O)N(Cc3ccccc3)c3ccccc31)c1c(nc(SC)n(C)c1=O)N2`, the growth was 80.8% in [1]; 100% in [2]; 95.1% in test [3]; 73.9% in test [4]; 113% in [5]; 77.5% in test [6]. Moreover, the growth is 103% in [7]; 72.6% in test [8]; 98.8% in test [9]; 99.9% in test [10]; 104% in test [11]; 59.2% in test [12]. Further, the growth in test [13] is 85.5%; in test [14] it was 102%; in test [15] it was 99.5%; in test [19], 98%; in [17] it was 75.2%; in [20], 97.9%.
As for `Nc1cc(NN=C(c2ccc(O)cc2)c2ccc(O)cc2)c([N+](=O)[O-])cc1[N+](=O)[O-]`, the growth in test [1] was -93.6% (active); in test [2], 97%; in [3], 53%; in test [4] it was -88.7% (active); in test [5] it was 84.3%; in test [6], 18.1%. Further, the growth is 90.7% in test [7]; 101% in [8]; 91.3% in test [9]; 69.5% in test [10]; 39.2% in test [11]; 74.3% in test [12]. The growth was -75.8% (active) in [13]; -50.9% (active) in [14]; 76.1% in [15]; -44.4% (active) in test [16]; 71.4% in test [20]; 7.33% (active) in test [18].

The record behind these values is PubChem BioAssay (NCI).
